Source: PubChem (National Center for Advancing Translational Sciences (NCATS))
Only a selection was taken, and hits are over-represented in it overall.
nsP2pro inh: Primary qHTS for inhibitors of NSP2Pro chikungunya virus (CHIKV) | Polyprotein P1234 (Chikungunya virus (strain S27-African prototype)), Q8JUX6 | FRET peptide cleavage, nsP2pro, fluorescence 1 h | Potency, µM (doses to about 24.9 µM), without a hit: at the top dose activity change, negative = inhibition, hits mostly inhibitors | hit rate 1.1% among 31,000; note: nearly all actives have a fitted effect of over 60% in size
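Enzyme 150 nM, substrate 2.5 uM (both final); Tris-HCl 10 mM pH 8.0 + 0.01% Tween 20; cpd up to 25 uM, 7 pts; 15 min preinc., 1 h RT; fluorescence ex 525/em 598.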
CHIKV nsP2 cell: Secondary cell base assay for inhibitors of NSP2Pro Chikungunya virus (CHIKV) | shares compounds with nsP2pro inh | cell-based CHIKV nsP2 protease reporter assay | Potency, µM (titrated, usually from 51.1 µM), inactives show top-dose activity change, negative = inhibition, actives largely listed as inhibitors | hit rate 10% among 450 | AID 1964100, 2024; note: nearly all actives have a fitted effect of over 70% in size
Target sequence (Q8JUX6 220-798 limits assumed): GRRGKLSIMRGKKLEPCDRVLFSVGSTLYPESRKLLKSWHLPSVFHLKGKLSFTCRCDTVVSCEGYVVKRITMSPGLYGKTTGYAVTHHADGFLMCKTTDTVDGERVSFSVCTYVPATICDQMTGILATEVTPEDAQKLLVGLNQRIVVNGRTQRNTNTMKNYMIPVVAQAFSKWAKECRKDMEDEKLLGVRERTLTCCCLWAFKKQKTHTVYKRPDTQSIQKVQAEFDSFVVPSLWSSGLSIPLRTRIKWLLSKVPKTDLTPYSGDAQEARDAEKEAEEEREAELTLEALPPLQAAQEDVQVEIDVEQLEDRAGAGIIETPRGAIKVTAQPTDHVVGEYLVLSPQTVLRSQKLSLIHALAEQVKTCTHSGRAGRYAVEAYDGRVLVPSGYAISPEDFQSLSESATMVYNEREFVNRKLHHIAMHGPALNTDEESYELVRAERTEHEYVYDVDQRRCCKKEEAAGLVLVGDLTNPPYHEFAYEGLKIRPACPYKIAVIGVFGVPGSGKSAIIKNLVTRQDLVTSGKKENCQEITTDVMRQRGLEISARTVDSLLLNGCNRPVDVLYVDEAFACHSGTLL
CHIKV NSP2 FL: Selectivity profile for inhibitors of NSP2Pro chikungunya virus (CHIKV): Full length NSP2 enzyme counterscreen (CHIKV-NSP2). Full-length CHIKV NSP2 protease enzymatic counterscreen. shares compounds with nsP2pro inh. Potency, µM (top dose mostly 50.7 µM), without a hit: at the top dose activity change, negative = inhibition, most hits filed as inhibitors. hit rate 39% among 410; note: nearly all actives have a fitted effect of over 65% in size
Furin counterscr: Selectivity profile for inhibitors of NSP2Pro chikungunya virus (CHIKV): Human furin counterscreen; shares compounds with nsP2pro inh; Recombinant human furin enzymatic counterscreen, fluorogenic substrate; Potency, µM (titrated, usually from 50.6 µM), for inactives: at the top dose activity change, negative = inhibition, hits mostly inhibitors; hit rate 6% among 410
NS23 peptide cs: Selectivity profile for inhibitors of NSP2Pro chikungunya virus (CHIKV): Endogenous NS2/3 peptide Counterscreen | shares compounds with nsP2pro inh | Purified CHIKV nsP2 protease, endogenous NS2/3 peptide cleavage | Potency, µM (titrated, usually from 51 µM), without a hit: at the highest dose activity change, negative = inhibition, actives largely listed as inhibitors | hit rate 34% among 410 | AID 1964103, 2024; note: nearly all actives have a fitted effect of over 55% in size
Papain counter: Selectivity profile for inhibitors of NSP2Pro chikungunya virus (CHIKV): Papain Counterscreen; shares compounds with nsP2pro inh; purified papain protease activity, enzymatic inhibition; Potency, µM (series often up to 51 µM), without a hit: at the top dose activity change, negative = inhibition, actives largely listed as inhibitors; hit rate 5% among 410
nsP2pro confirm: Confirmatory qHTS for inhibitors of NSP2Pro chikungunya virus (CHIKV); hit rate 43% among 410; Potency, µM (highest dose often 25.5 µM), for inactives: at the top dose activity change, negative = inhibition, hits mostly inhibitors; CHIKV nsP2 protease enzymatic activity, qHTS; shares compounds with nsP2pro inh; note: nearly all actives have a fitted effect of over 75% in size
HCV NS3 4A cs: Selectivity profile for inhibitors of NSP2Pro chikungunya virus (CHIKV): NS34A-HCV Counterscreen; Potency, µM (doses to about 50.9 µM), hits mostly inhibitors; shares compounds with nsP2pro inh; hit rate 20% among 410; HCV NS3/4A protease biochemical counterscreen; AID 1964106, 2024; note: nearly all actives have a fitted effect of over 55% in size
An asterisk follows results filed as active; [ ] = remark or other dose. Calls come from the whole dose curve. % is set by controls: 0 for no effect and ±100 for the full control effect; potency is the fitted concentration of half-maximal effect.

Screening COc1ccc(S(=O)(=O)N2C[C@@H]3C[C@H](C2)c2ccc(NS(=O)(=O)c4cccc(F)c4)c(=O)n2C3)cc1 returned nsP2pro inh 24.0%.
`O1[As]2O[As]1O2` gave nsP2pro inh -6.3%.
Screening CN(C(=O)c1cc2nc(-c3ccco3)cc(C(F)(F)F)n2n1)c1ccc(OC(F)(F)Cl)cc1 returned nsP2pro inh -24.8%.
`COCCn1cnnc1CNc1cc(-c2ccncc2)nc2ccnn12` gave nsP2pro inh inactive.
Screening COc1ccccc1OC1(C(=O)O)CCN(Cc2ccc(-c3ccn[nH]3)o2)CC1 returned nsP2pro inh 1µM*, CHIKV nsP2 cell inconclusive, CHIKV NSP2 FL inconclusive, Furin counterscr -8.0%, NS23 peptide cs 0.3%, Papain counter -2.7%, nsP2pro confirm -23.4% and HCV NS3 4A cs inactive.
Screening Cc1ccccc1C(=O)Nc1ccc(NC(=O)c2cccs2)cc1 returned nsP2pro inh 18.0%.
For Cc1ccc(CNC(=O)c2nc(SCc3ccccc3F)ncc2Cl)cc1 the results were nsP2pro inh 10.7µM*, CHIKV nsP2 cell 44.8%, CHIKV NSP2 FL -3.0%, Furin counterscr -2.2%, NS23 peptide cs 7.7%, Papain counter -3.2%, nsP2pro confirm 7.4% and HCV NS3 4A cs inactive.
`O=c1n(Cc2ccccc2)nc2n1-c1ccccc1OC2` gave nsP2pro inh -15.7%.
CC1=CC(=O)C[C@H]2[C@@H]1CC[C@@H](C)[C@]21CO[C@H](c2ccoc2)C1=O was read as nsP2pro inh inconclusive, CHIKV nsP2 cell 1.2%[33.5 µM], CHIKV NSP2 FL -20.7%[33.5 µM], Furin counterscr 6.1%[33.5 µM], NS23 peptide cs inactive, Papain counter -5.0%[33.5 µM], nsP2pro confirm 10.5%[16.7 µM] and HCV NS3 4A cs inactive.
For O=C1Nc2ccccc2/C1=C\c1cc(F)c(O)c(F)c1 the results were nsP2pro inh inactive.
Oc1ccc(NCc2ccccc2OCc2ccccc2F)cc1 was read as nsP2pro inh 8.91µM*, CHIKV nsP2 cell inconclusive, CHIKV NSP2 FL 23.1µM*, Furin counterscr -3.5%, NS23 peptide cs 20.6µM*, Papain counter -10.2%, nsP2pro confirm inconclusive and HCV NS3 4A cs inconclusive.
`Cc1ccc(C(c2sc3nc(-c4ccco4)nn3c2O)N2CCOCC2)cc1` (stereo not drawn) gave nsP2pro inh inconclusive, CHIKV nsP2 cell -13.9%, CHIKV NSP2 FL -7.3%, Furin counterscr -9.1%, NS23 peptide cs 0.8%, Papain counter -18.6%, nsP2pro confirm -23.3% and HCV NS3 4A cs inactive.
C=C1CC23CC1CCC2C12OC(=O)C(C)(C(O)C(O)C1O)C2C3C(=O)O (stereo not drawn) was read as nsP2pro inh inconclusive, CHIKV nsP2 cell 3.3%[33.5 µM], CHIKV NSP2 FL inconclusive, Furin counterscr -3.7%[33.5 µM], NS23 peptide cs -22.3%[33.5 µM], Papain counter -10.7%[33.5 µM], nsP2pro confirm inconclusive and HCV NS3 4A cs inactive.
`N#CC1=C2SCN(C3CCCCC3)CN2C(=O)CC1c1ccc(Br)cc1` (stereo not drawn) gave nsP2pro inh -0.5%.
CC(NC(=O)C1CCN(C(=O)N2CCOc3ccccc32)CC1)c1ccccc1 (stereo not drawn) was read as nsP2pro inh -1.0%.
`O=C(Nc1ccccc1-c1cn2c(CN3CCNCC3)csc2n1)c1cnc2ccccc2n1` gave nsP2pro inh 42.7%.
For CC(C)(C)NC(=O)Nc1cccc(Nc2ncc(F)c(NC(C)(C)CO)n2)c1 the results were nsP2pro inh -3.1%.
For CCCCNC(=O)C1CCN(c2nc3ccc(C)cc3[nH]2)CC1 the results were nsP2pro inh -10.8%.
`CC(=O)N1CCN(c2ccc(C(=O)N3CCN(Cc4ccccc4)CC3)nn2)C(=O)C1` gave nsP2pro inh 3.55µM*, CHIKV nsP2 cell 20.0%, CHIKV NSP2 FL 7.3µM*, Furin counterscr -13.1%, NS23 peptide cs 14.6µM*, Papain counter -3.6%, nsP2pro confirm 7.98µM* and HCV NS3 4A cs 5.17µM*.
For Cc1cc2c(N3CCCC3)nc(N3CCCC3)nc2n1C the results were nsP2pro inh -23.3%.
CSc1ccc(CN2CCN(C(=O)COc3ccc(C)cc3)CC2)cc1 was read as nsP2pro inh -8.0%.
For CC(C)c1noc(C2CCN(c3ncnc(Nc4ccc(S(C)(=O)=O)cc4F)c3[N+](=O)[O-])CC2)n1 the results were nsP2pro inh -10.8%.
N#Cc1ccc(-c2ccc(CNc3ccc(N4CCOCC4)cc3)o2)cc1 was read as nsP2pro inh -19.7%.
CC1(C(=O)Nc2ccc(F)nc2)CCCN1c1nc(Nc2cc(C3CC3)[nH]n2)c2cccn2n1 (stereo not drawn) was read as nsP2pro inh -7.4%.
Screening O=C(NC1CCCCCC1)c1ccc(CS(=O)c2ccc(Br)cc2)o1 (stereo not drawn) returned nsP2pro inh -27.8%.
Screening CN(C(=O)c1cccs1)c1cccnc1 returned nsP2pro inh -11.5%.
For CC(=O)O[C@@]1(C)[C@@H]2CC(=C(C)C)C(=O)C[C@@]2(C)CC[C@H]1OC(=O)C1(C)OC1C (stereo partly drawn) the results were nsP2pro inh 12.5%.
For C=C[C@]1(C)C[C@H](O)[C@H]2C(=C)C(=O)O[C@@H]2[C@H]1C(=C)CO the results were nsP2pro inh inconclusive, CHIKV nsP2 cell inconclusive, CHIKV NSP2 FL inconclusive, Furin counterscr -3.7%, NS23 peptide cs -23.1%, Papain counter -9.9%, nsP2pro confirm inconclusive and HCV NS3 4A cs inactive.
Screening CO[C@H]1c2cc(C(C)C)c(O)c(O)c2[C@@]23CCCC(C)(C)C2[C@@H]1OC3=O (stereo partly drawn) returned nsP2pro inh 6.1µM*, CHIKV nsP2 cell -19.1%[33.5 µM], CHIKV NSP2 FL 16µM*, Furin counterscr -10.3%[33.5 µM], NS23 peptide cs 12.7µM*, Papain counter inconclusive, nsP2pro confirm 5.54µM* and HCV NS3 4A cs inactive.
